NIH3T3 tox: Cytotoxic Profiling in NIH 3T3 Cell Line of Diverse Libraries Using Quantitative High-Throughput Screening. NIH 3T3 viability, CellTiter-Glo ATP luminescence, 48-72 h. Potency, µM (doses to about 96.7 µM), without a hit: at the highest dose activity change, negative = cytotoxicity, most hits filed as inhibitors. 94,000 compounds, 4.3% hits. AID 1345082, 2018; further: on the % scale 0 is the no-effect control and ±100 the full control effect; nearly all actives have a fitted effect of over 55% in size
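Luminescent ATP readout (CellTiter-Glo, 10 min RT) after 48 or 72 hr compound exposure of NIH 3T3 cells seeded at 400 cells/well in 1536-well format; quantitative HTS.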
NPR1 antag: Natriuretic polypeptide receptor (hNpr1) antagonism - Primary qHTS; Atrial natriuretic peptide receptor 1 (Homo sapiens), P16066; HEK293 hNpr1 GloSensor cGMP, ANP-stimulated luminescence; Potency, µM (highest dose often 46.3 µM), for inactives: at the top dose activity change, negative = inhibition, actives largely listed as inhibitors; 76,000 compounds, 1.6% hits; AID 1347048, 2019; calls by dose curve; further: on the % scale 0 is the no-effect control and ±100 the full control effect; nearly all actives have a fitted effect of over 60% in size
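Compound pre-incubated 30 min at room temperature on GloSensor-loaded HEK293 cells stably carrying hNpr1 and the pGS-40F cGMP biosensor. Stimulation uses hNppA at 0.1 nM final; luminescence is taken at baseline and 20 min post-agonist.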
FLuc inh-1: Firefly luciferase inhibition profiling of diverse chemical library using quantitative high-throughput screening; purified P. pyralis luciferase, luminescence, biochemical; Potency, µM (highest dose often 115 µM), usual class: inhibitors; 76,000 compounds, 2.5% hits; further: on the % scale 0 is the no-effect control and ±100 the full control effect; nearly all actives have a fitted effect of over 65% in size
Target sequence (P08659 whole entry, looked up): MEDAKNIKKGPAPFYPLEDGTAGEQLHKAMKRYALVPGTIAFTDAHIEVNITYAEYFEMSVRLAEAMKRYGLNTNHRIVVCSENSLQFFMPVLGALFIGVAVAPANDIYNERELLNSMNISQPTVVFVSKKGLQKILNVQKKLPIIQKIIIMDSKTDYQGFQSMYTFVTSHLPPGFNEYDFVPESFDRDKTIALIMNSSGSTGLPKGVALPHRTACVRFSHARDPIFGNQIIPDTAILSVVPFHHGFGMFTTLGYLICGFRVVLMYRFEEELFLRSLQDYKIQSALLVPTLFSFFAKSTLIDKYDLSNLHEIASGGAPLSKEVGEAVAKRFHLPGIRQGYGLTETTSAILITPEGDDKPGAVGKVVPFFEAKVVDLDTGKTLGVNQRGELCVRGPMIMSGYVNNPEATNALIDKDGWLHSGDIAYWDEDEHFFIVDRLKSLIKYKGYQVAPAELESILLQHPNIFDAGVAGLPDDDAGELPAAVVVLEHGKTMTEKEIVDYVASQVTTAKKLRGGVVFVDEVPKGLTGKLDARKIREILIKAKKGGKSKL
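Inhibitors were tested against purified firefly luciferase in a biochemical, low-substrate format (both substrates at 10uM) and luminescence measured with a CCD imager.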
HEK293 tox: Cytotoxic Profiling in HEK 293 Cell Line of Diverse Libraries Using Quantitative High-Throughput Screening; AID 1345083, 2018; 94,000 compounds, 6.6% hits; HEK 293 viability, ATP luminescence (CellTiter-Glo), 48-72 h; Potency, µM (series often up to 115 µM), for inactives: at the top dose activity change, negative = cytotoxicity, hits mostly inhibitors; further: on the % scale 0 is the no-effect control and ±100 the full control effect; nearly all actives have a fitted effect of over 60% in size
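qHTS cytotoxicity; HEK 293, 250 cells/well; compound pinned; 48 or 72 hr, 37 degree Celsius, 5% CO2, 95% humidity; CellTiter-Glo, 10 min RT; luminescence (ATP).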
FLuc SDR -ATP: Firefly luciferase (FLuc-C-HiBiT) SDR gain of signal screen - without ATP | AID 1963318, 2024 | Potency, µM (titrated, usually from 32.7 µM), without a hit: top-dose activation (signal gain), actives largely listed as activators | 1,300 compounds, 7.8% hits | Purified FLuc-C-HiBiT, Nano-Glo HiBiT luminescence, no ATP | shares compounds with FLuc inh-1; further: nearly all actives have a fitted effect of over 55% in size
FLuc SDR ATP: Firefly luciferase (FLuc-C-HiBiT) SDR gain of signal screen - plus ATP; shares compounds with FLuc inh-1; purified FLuc-C-HiBiT + ATP, HiBiT complementation luminescence; Potency, µM (series often up to 32.7 µM), inactives show at the highest dose activation (gain of signal), actives largely listed as activators; 1,300 compounds, 8.7% hits; AID 1963319, 2024;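 further: signal reports ligand binding via conformational change of the enzyme rather than luciferase catalysis; % of control where 0% means no effect; nearly all actives have a fitted effect of over 55% in size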
FLuc inh-2: Firefly luciferase (FLuc-C-HiBiT) enzymatic inhibition screen - Functional assay; shares compounds with FLuc inh-1; purified FLuc-C-HiBiT enzyme, luciferin luminescence; Potency, µM (top dose mostly 32.7 µM), inactives show at the highest dose activity change, negative = inhibition, usual class: inhibitors; 1,300 compounds, 42% hits; AID 1963320, 2024; further: on the % scale 0 is the no-effect control and ±100 the full control effect; nearly all actives have a fitted effect of over 70% in size
Active calls of the source: *; i = inactive; ? = inconclusive; . = not tested or not shown; [ ] = dose if it differs, or a comment. Most compounds without a hit are left out; they make up all but 11% or so of the library. Unless noted, the call rests on the fitted dose curve; in most records, active means well fitted curve in the direction sought with a large enough effect; inconclusive means small, poorly fitted or top-dose-only effect, or another doubt; inactive means no such curve, though single readings can be large; an effect the other way counts as inactive or inconclusive. Potency means the concentration at half of the fitted maximal effect.

SMILES | NIH3T3 tox | NPR1 antag | FLuc inh-1 | HEK293 tox | FLuc SDR -ATP | FLuc SDR ATP | FLuc inh-2
O=C(NC1CCN(CCn2nc3n(c2=O)CCCC3)C1)c1ccccc1Cl (stereo not given) | -6.9% | . | . | 0.2% | . | . | .
CNC(=O)c1cccc(-c2cnc(Nc3cccnc3OC)c3c2CCO3)c1 | 44.7µM* | ? | 3.55µM* | 28.2µM* | 33.8%[49.3 µM] | 18.8%[49.3 µM] | 5.08µM*
O=C(Nc1ccc(F)c(Cl)c1)C1CCN(C(=O)c2ncn3c2COC(c2ccccc2)C3)CC1 (stereo not given) | i | ? | 1.78µM* | 6.8% | 12.6% | 0.7µM* | 0.989µM*
O=C(Nc1cccc(-c2nc3ccccc3s2)c1)c1cc2ccccc2oc1=O | . | . | . | . | 13.8% | 9.9% | -8.8%
CCc1ccc(NC(=O)c2cc3ccccn3n2)cc1 | . | . | . | . | ? | ? | 1.76µM*
CCC(C(=O)NC1CCN(c2cc(-c3ccc(OC)cc3)[nH]n2)CC1)c1ccccc1 (stereo not given) | ? | -2.6% | i | ? | . | . | .
COc1ccc2oc(=O)c(C(=O)Nc3cccc(C(=O)O)c3)cc2c1 | . | . | . | . | 12.4µM* | 0.0495µM* | 0.0157µM*
CN(C)C1CCN(c2ncnc3c2cnn3-c2ccccc2)CC1 | . | . | . | . | 13.3% | 11.3% | -5.8%
O=C(NC1CCN(c2ccnc3ccnn23)C1)c1ccc(F)cc1 (stereo not given) | -38.0%[138 µM] | . | . | ? | . | . | .
CCN1CCN(c2ccc(-c3cccc(N)c3)nn2)CC1 | ? | ? | 14.1µM* | ? | 23.4% | ? | 9.89µM*
CCNC(=O)N1CCCCCCNC(=O)[C@@H]2C[C@@H](c3nc(Cc4ccccc4)no3)C[C@@H]21 | -4.8% | 1.6% | i | i | . | . | .
COc1cc(C(=O)NC2CCCc3c2[nH]c2c(Cl)cccc32)cc(OC)c1OC (stereo not given) | -12.8% | -13.1% | i | ? | . | . | .
Cc1nn(-c2ccc(C(C)(C)C)cc2)c(C)c1[C@@H]1C=C[C@@H](NC(=O)COCC(=O)O)C1 | ? | -1.9%[70.6 µM] | 22.4µM* | 2.7%[172 µM] | 27.6%[49.3 µM] | 17.6%[49.3 µM] | ?
COCCNC(=O)c1ccc2nnc(-c3cccnc3)n2c1 | -6.7%[138 µM] | . | . | -0.7%[172 µM] | . | . | .
O=C1CCN(C(=O)COc2ccc(F)cc2)CCCC(c2nc(-c3cccnc3)no2)CCN1 (stereo not given) | -18.2% | -0.4% | i | -3.8% | . | . | .
COc1ccc(-c2nc3ccccc3s2)cc1NC(C)=O | . | . | . | . | 15.3% | 15.4% | ?
COc1cccc(-c2csc(CN3CCCC(C)(NC(C)=O)C3)c2)c1 (stereo not given) | ? | -6.1%[70.6 µM] | 5.01µM* | ? | 17.1%[49.3 µM] | 15.7%[49.3 µM] | ?
COCC(=O)N1CCCN(c2ccnc3ccnn23)CC1 | -16.6%[138 µM] | . | . | -1.6%[172 µM] | . | . | .
COc1ccccc1-c1ccc(NCC2CCCN(C(=O)C3CC3)C2)nn1 (stereo not given) | -17.5% | 0.8% | ? | -27.2% | . | . | .
O=C(Nc1ccccc1)c1nc2c(o1)CCN(CC1CC1)CC2 | -17.1%[138 µM] | -26.3%[70.6 µM] | 2.24µM* | ? | 19.5%[49.3 µM] | 19.6%[49.3 µM] | ?
Cc1ccc(C(=O)Nc2ccc3c(N4CCOCC4)ncnc3c2)cc1C | ? | -14.5% | ? | ? | . | . | .
Cc1c(-c2ccccc2F)[nH]c2ccc(CNC(=O)CC3CCC(=O)N3)cc12 (stereo not given) | -28.2% | 0.6% | 10µM* | 35.5µM* | ? | 13.0% | 9.89µM*
Brc1ccc(-c2cn3cc(Cc4ccccc4)sc3n2)cc1 | . | . | . | . | 22.0% | 15.2% | ?
Cn1nc(C2CCCN(C(=O)NCc3ccccc3)C2)n(C2CCCC2)c1=O (stereo not given) | -33.3% | . | . | -11.7% | . | . | .
Cc1cn2c(=O)cc(COC(=O)c3ccccc3F)nc2s1 | . | . | . | . | 11.7% | ? | ?
SMILES | NIH3T3 tox | NPR1 antag | FLuc inh-1 | HEK293 tox | FLuc SDR -ATP | FLuc SDR ATP | FLuc inh-2
Cc1ccc(-n2ncc3c(N4CCN(C)CC4)ncnc32)cc1 | . | . | . | . | 22.8% | ? | 5.56µM*
Clc1ccccc1Cc1cn2cc(-c3ccccc3)nc2s1 | . | . | . | . | ? | ? | 0.442µM*
COc1cccc(C(=O)N2CCCN(c3ccc4nnc(C)n4n3)CC2)c1 | 1.3% | . | . | i | . | . | .
O=C(c1cc2ccc3cccnc3c2[nH]1)N1CCCCC1 | . | . | . | . | 11.1µM* | ? | 1.57µM*
Cc1ncc(C(=O)NCc2ccc3[nH]c(-c4ccccc4F)c(C)c3c2)c(C)n1 | ? | 7.94µM* | 6.31µM* | ? | 17.6% | 13.5% | 7.85µM*
CCNC(=O)N[C@@H]1C=C[C@@H](c2c(C)nn(-c3ccccc3[N+](=O)[O-])c2C)C1 | -25.6%[174 µM] | -27.2%[70.6 µM] | ? | ? | . | . | .
COc1ccc(OCC(=O)Nc2nc(-c3ccc(Br)cc3)ns2)cc1 | . | . | . | . | 14.4% | 8.1% | -14.5%
CC1(C(=O)NCC2CC2)COCc2cnc(Nc3ccccc3)nc21 (stereo not given) | -13.1%[138 µM] | -5.4%[70.6 µM] | i | ? | . | . | .
c1ccc(-n2ncc3c(N4CCCCC4)ncnc32)cc1 | . | . | . | . | 3.51µM* | ? | 0.881µM*
CNC(=O)c1cccc(-c2cnc(Nc3ccccc3)c3c2CCO3)c1 | 35.5µM* | -5.9%[70.6 µM] | 8.91µM* | 89.1µM* | 19.2%[49.3 µM] | 13.2%[49.3 µM] | ?
CCCCOc1nc(N)c2[nH]c(=O)n(CCCN(CCCN3CCOCC3)Cc3cccc(CC(=O)OC)c3)c2n1 | . | . | . | . | 11.7% | 7.0% | 4.1%
Cc1ccccc1-c1cccc(COc2cnc3c(ccn3CC(=O)O)c2)c1 | . | . | . | . | 8.6%[49.3 µM] | 6.0%[49.3 µM] | ?
Cn1cc(/C=C2\C(=O)Nc3cccnc32)c2ccccc21 | . | . | . | . | 16.7% | 9.6% | ?
